Screening results from PubChem BioAssay.
An excerpt weighted towards active compounds, which were near 1.5% of everything screened.
RTF Ca sens act = cardiac RTF calcium sensitization. actives 0.24% (n = 340,000). AID 493008. IANBD-labeled TnC RTF fluorescence at EC20 calcium; 0% EC20 calcium, 100% full calcium. P19429+P45379. activation, % at 7.2 µM;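 active means activation above the mean over all tested compounds plus 3 SD, cut at about 30% in these data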;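 further: rise in fluorescence read as greater calcium sensitivity of cardiac thin filaments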
CRFR2-BP ag = agonists of human CRF-binding protein/CRF-R2 receptor complex. HEK293 CRF-R2/CRF-BP, calcium dye fluorescence (FLIPR); percent of saturating CRF peptide response. activation, % at 13.2 µM. actives 0.46% (n = 350,000);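 active means activation of at least 50%, plus an integration ratio under a set limit after plate pattern correction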;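 further: plate controls were neutral control wells without compound for no effect and CRF at EC100 for full effect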
IDE cell inh = inhibits human insulin-degrading enzyme in HEK cells. P14735. FAbetaB cleavage, fluorescence polarization. inhibition, % at 5.59 µM. actives 0.41% (n = 320,000);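 active means percent inhibition above the average of all tested compounds plus 3 SD, set per screening campaign, cut at about 16% in these data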;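 further: IDE supplied by intact live HEK cells; FP after avidin binding of uncleaved biotin substrate so inhibition keeps polarization high; 0% = DMSO wells and 100% = 60 µM reference IDE inhibitor Ii1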
RTF Ca sens inh = cardiac RTF calcium desensitization | IANBD-labeled cardiac RTF, Ca2+ fluorescence | inhibition, % at 7.15 µM | actives 0.12% (n = 340,000);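 active means inhibition above the mean inhibition of all tested compounds plus 3 SD, cut at about 17% in these data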;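 further: assay run at fixed EC70 calcium of 1.6 mM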
CRFBP-R2 block = CRF-BP/CRF-R2 complex antagonism. HEK293 CRF-R2/CRF-BP, CRF-induced calcium fluorescence. inhibition, % at 11.8 µM. actives 0.59% (n = 350,000). AID 588475;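 active means inhibition of the ligand-induced calcium signal above about 50% at the single tested concentration, limit read from the data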
IDE act = boosts human insulin-degrading enzyme activity in HEK cells. AID 493087. actives 0.073% (n = 340,000). activation, % at 5.96 µM. FAbeta-B cleavage, fluorescence polarization; 0% vehicle, 100% cell-free pure enzyme wells;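 active means activation above the mean of all tested compounds plus 3 SD, set per screening campaign, cut at about 17% in these data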
IDE inh confirm = confirmation of human insulin-degrading enzyme inhibitors in cells. AID 435028. shares compounds with IDE cell inh. inhibition, % at 5.59 µM. HEK cells, FAbetaB cleavage, fluorescence polarization. actives 51% (n = 1,200);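 active means mean inhibition across triplicate wells above the cutoff set by the earlier primary insulin-degrading enzyme screen, cut at about 16% in these data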;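 further: 0% = DMSO wells and 100% = 60 µM reference IDE inhibitor Ii1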
HEK cytotox = counter-screen for IDE inhibitors: cytotoxicity in HEK cells; HEK293 cytotoxicity, ATP luminescence; shares compounds with IDE cell inh; AID 449730; inhibition, % at 5.59 µM; actives 28% (n = 1,200); in the data active means inhibition above about 22%;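 further: 0% = vehicle wells and 100% = reference cytotoxic drug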
FP fluor counter = fluorescent artifact in IDE inhibitor FP assay; IC50, µM; 30 tested, under 10 active; shares compounds with IDE cell inh; FP counterscreen for fluorescent artifacts, IDE probe project; call rule not given here
Starred values were filed as active, the others as inactive; . = no result shown.

SMILES	RTF Ca sens act	CRFR2-BP ag	IDE cell inh	RTF Ca sens inh	CRFBP-R2 block	IDE act	IDE inh confirm	HEK cytotox	others
O=S(=O)(NCCN1CCOCC1)c1cc(Cl)c(Cl)cc1Cl	-8	0	-3	-6	2	5	.	.
CC(C)c1ccc(NC(=O)CSc2nnc(-c3ccccn3)n2C)cc1	-1	-2	19*	5	-8	-18	11	4
CCOc1ccc(S(=O)(=O)NCc2ccc3c(c2)OCO3)cc1NC(C)=O	-5	0	-7	2	-3	5	.	.
CC12CCC(C/C1=N/NC(=O)Nc1ccccc1)C2(C)C (centres undefined)	-3	0	0	-3	-59	-2	.	.
COc1cc(C(C(=O)NC2CCCC2)N(C(=O)c2snc(C(N)=O)c2N)c2ccccc2)cc(OC)c1OC (centres undefined)	-6	0	4	-2	4	0	.	.
CC(=O)c1cc(NC(=O)c2ccc(Cl)cc2)c(=O)oc1/C=C/N(C)C	27	79*	17*	-46	-90	-43	54*	12
COc1ccc(CC(=O)N2CCc3cc(OC)c(OC)cc3C2C)c(OC)c1 (centres undefined)	2	2	-6	-4	9	-1	.	.
Cc1cccc(N2CCN(C(=O)CCNC(=O)Cn3ccc4ccccc4c3=O)CC2)c1C	-3	0	17*	1	-18	-11	8	15
COc1ccc(C(=O)NCCCNC(=O)c2ccccn2)cc1	-1	0	-2	-5	1	-6	.	.
O=C(O)Cn1c2c(c3ccccc31)CSc1ccc(Cl)cc1-2	-2	0	24*	-6	-1	-8	3	8
O=C(NCc1cccs1)c1ccc(CS(=O)Cc2cccc(Cl)c2)o1 (centres undefined)	2	-1	-2	-8	58*	-2	.	.
COc1ccccc1-c1ccc(/C=C2\C=CC(=O)O2)o1	.	119*	29*	.	-127	.	39*	12
O=C(CNC(=O)c1ccc(Cl)cc1)NNc1c(F)c(F)cc(F)c1F	7	0	7	5	5	0	.	.
COc1cc(C(=O)Nc2ccc(C)c(S(=O)(=O)N(C)C)c2)ccc1OCC(=O)N1CCOCC1	-3	1	-4	-2	-3	2	.	.
CN1CCN(c2ncnc3c2[nH]c2ccc(F)cc23)CC1	3	-1	23*	-2	2	-14	10	12
C(=C\c1ccco1)/C1=NN(c2ccccc2)C(c2ccco2)C1 (centres undefined)	3	46	4	-41	-99	-3	.	.
O=C(O)c1ccc(N/N=C/C=C/c2ccc([N+](=O)[O-])o2)cc1	-2	38	50*	-14	-49	-47	73*	8
CCc1ccccc1NC(=O)CSc1nnc(-c2cc(C)[nH]n2)n1N	-5	0	-1	-8	-2	4	.	.
CCCC[n+]1c(C)sc2cc(OC)ccc21	10	0	18*	-3	-20	-2	6	5
Cc1ccn(C(=O)c2ccc(NC(=O)C3CCCCC3)cc2)n1	1	-4	2	-2	54*	1	.	.
COC(=O)C1=C(C)N=c2s/c(=C/c3ccoc3)c(=O)n2C1c1ccccc1 (centres undefined)	4	4	28*	-8	6	-10	29*	14
Cc1cccc(NC(=O)/C(=C\c2ccc([N+](=O)[O-])o2)NC(=O)c2ccc(Cl)cc2)c1	-2	-1	17*	-2	0	-4	6	13
Cc1cccc(C=Nc2ccc3c4c(cccc24)CC3)c1O	-3	4	33*	2	6	-1	9	3
COc1ccc(OC)c(/C=C2\Oc3cc(OCC(=O)N4CCC(C(=O)O)CC4)ccc3C2=O)c1	3	22	22*	-2	-31	-36	65*	8
CCN(CC)c1ccc(/C=C2/C(=O)c3ccc(C(=O)O)cc3C2=O)cc1	78*	215*	138*	-115	-228	-71	26*	16
SMILES	RTF Ca sens act	CRFR2-BP ag	IDE cell inh	RTF Ca sens inh	CRFBP-R2 block	IDE act	IDE inh confirm	HEK cytotox	others
COc1ccc(NC(=O)CSc2nnc(CN3CCOCC3)n2C)cc1Cl	-2	0	22*	3	-1	-40	23*	6	FP fluor counter=>55
CCOc1ccc(/C=C2\SC(=S)NC2=O)cc1OC	-2	0	0	-7	7	3	.	.
COc1ccc(CNc2ncc(-c3cccc([N+](=O)[O-])c3)n2C)c(OC)c1OC	1	-2	2	-8	1	-3	.	.
CCCS(=O)(=O)N1CCC(C(=O)NCCCOC)CC1	1	0	8	-21	8	-1	.	.
Cc1sc2ncnc(SCC(=O)N3CCN(C(=O)c4ccco4)CC3)c2c1C	7	0	34*	4	-1	-23	11	13
CCOC(=O)C1=CC[C@@H](c2cccc(C)c2)N(S(=O)(=O)c2ccc(C)cc2)[C@H]1C(=O)OCC	1	1	16*	-2	8	-4	13	12
O=C(Nc1ccccc1Cl)N1CCN(c2ccc3nnc(-c4ccccc4)n3n2)CC1	2	-1	8	-6	-9	-14	.	.
CCOc1ccccc1NC(=O)C1CCCN1S(=O)(=O)c1ccccc1C(F)(F)F (centres undefined)	-3	0	-4	-5	82*	5	.	.
COc1ccc2nc(N3CCN(C(=O)c4ccc5ncsc5c4)CC3)sc2c1	-1	2	17*	-6	-2	-20	11	30*
O=C1/C(=C/c2cccs2)CCC/C1=C\c1cccs1	2	8	5	-22	-16	-4	.	.
CCCc1cc(C(=O)N2CCN(c3ccc(C(F)(F)F)cn3)CC2)sc1C	9	2	16*	-4	8	-29	4	16
COCCN1C(=O)/C(=C/c2ccc(N3CCCC3)cc2C)SC1=S	69*	182*	49*	-76	-263	-25	57*	15
COc1ccccc1C(=O)NNC(=S)NC(=O)c1sc2ccccc2c1Cl	3	170*	1	-5	-94	-1	.	.
COc1ccc2c(Cl)c(C(=O)N/N=C/c3ccc4c(c3)OCO4)sc2c1	4	6	-1	0	8	-2	.	.
S=C(NCc1ccco1)N1CCN(c2nc(-c3ccccc3)cs2)CC1	4	0	18*	-1	2	-9	7	10
